Screens: PubChem, several laboratories
In the library only some 1.8% were active in any assay of this set; here they are far more common.
IEC-6 tox = kills IEC-6 intestinal cells in KLF5 counter-screen; IEC-6 cytotoxicity, luminescence viability; actives 0.78% (n = 290,000); inhibition, % at 5 µM; in the data active = inhibition above about 22%;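 also: 0% = plate median of test compound wells and 100% = cytotoxic reference compound wells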
BaF3 parental = reduces parental Ba/F3 cell viability, JAK2V617F counter-screen; CellTiter-Glo ATP luminescence; inhibition, % at 5.6 µM; AID 1486; actives 1.1% (n = 220,000);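 active = inhibition above a per-campaign cutoff, the mean inhibition of all tested compounds plus 3 SD, cut at about 27% in these data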;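 also: 0% = DMSO wells and 100% = JAK Inhibitor I control wells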
Ba/F3 V617F tox = reduce viability of Ba/F3 cells dependent on JAK2V617F. Ba/F3 EpoR-JAK2V617F viability, ATP luminescence. inhibition, % at 5.6 µM. actives 1.1% (n = 220,000);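 active = inhibition above the campaign mean plus 3 SD over all tested compounds, cut at about 24% in these data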;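 also: cytokine-independent growth of Ba/F3 cells driven by EpoR plus mutant JAK2; 0% = DMSO-treated cells and 100% = JAK inhibitor I control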
KLF5 inh = kruppel-like factor 5 inhibition; DLD-1 KLF5 promoter-luciferase reporter, luminescence; inhibition, % at 5 µM; actives 0.23% (n = 290,000);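 active = inhibition above a per-plate limit of that plate's mean compound inhibition plus 3 SD, cut at about 60% in these data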;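 also: 0% = DMSO wells and 100% = LY294002 at 200 µM; higher means less KLF5 promoter-driven luciferase light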
APP 5UTR inh = APP translation inhibition. inhibition, % at 2 µM. SH-SY5Y APP 5'UTR-luciferase reporter, luminescence. actives 0.82% (n = 190,000). AID 1285;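 active = inhibition above a set limit, derived from the sample mean plus 3 SD, cut at about 45% in these data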
BaF3 tox 2 = parental Ba/F3 viability inhibition for JAK2V617F counter-screen | shares compounds with Ba/F3 V617F tox | CellTiter-Glo luminescence; cells kept alive by added IL-3 | inhibition, % at 5.6 µM | actives 31% (n = 580);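 active = cell growth inhibition above the hit limit set in the earlier mutant JAK2 cell screen, cut at about 27% in these data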;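 also: plate controls were DMSO-treated cells for no effect and JAK Inhibitor I control wells for full effect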
JAK2V617F confrm = Ba/F3 EpoR-JAK2V617F viability loss, confirmation; inhibition, % at 5.6 µM; shares compounds with Ba/F3 V617F tox; CellTiter-Glo luminescence; actives 66% (n = 580);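 active = mean inhibition above the hit cutoff derived in the earlier primary screen, cut at about 25% in these data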;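 also: 0% = DMSO-treated cells and 100% = JAK inhibitor I control wells; higher means lower luminescence from reduced cell ATP and viability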
An asterisk follows results filed as active; . = no result given.

SMILES | IEC-6 tox | BaF3 parental | Ba/F3 V617F tox | KLF5 inh | APP 5UTR inh | BaF3 tox 2 | JAK2V617F confrm
CCOc1cc(Br)ccc1S(=O)(=O)NCc1ccccc1 | 8 | 3 | 101* | -6 | 1 | -4 | 7
CCCCCCc1nc2ccccc2c(=O)n1NC(=O)c1c(O)c2cccc3c2n(c1=O)CC3 | -4 | 1 | -3 | -38 | -17 | . | .
O=c1[nH]c2ccccc2nc1C(Nc1ccccc1)c1ccccc1 (stereo unspecified) | -1 | 1 | -1 | 4 | . | . | .
COc1ccc(OCC(O)Cn2c(=N)n(Cc3ccccc3)c3ccccc32)cc1 (stereo unspecified) | 18 | 23 | 68* | 1 | 4 | 5 | 35*
O=C(Nc1nc(=O)c2ccccc2s1)c1ccccc1 | 1 | 15 | 29* | 0 | -66 | -3 | -12
CC(=O)n1cc(N(C(=O)CCl)c2ccccc2)c2ccccc21 | 6 | 20 | 96* | -16 | . | 98* | 99*
O=C(c1ccccc1)c1ccc(Cn2cc(CCCO)nn2)cc1 | 7 | . | . | -13 | . | . | .
NC(=O)/C(=N\OC(=O)c1ccco1)c1nc(-c2ccc(Br)cc2)cs1 | -11 | 6 | 31* | -24 | 37 | 3 | 31*
CCCC(=O)Nc1ccc(Cl)c(NC(=O)c2cccnc2)c1 | 0 | 2 | 60* | -21 | -4 | -3 | -4
Cc1ccc(S(=O)(=O)Nc2cc(-c3ccccc3)nn2C)cc1Cl | 2 | 2 | -2 | -4 | . | . | .
CCOc1ccc(N2C(=O)CC(Sc3nnnn3-c3ccccc3)C2=O)cc1 (stereo unspecified) | 2 | 2 | 33* | -17 | 38 | -6 | 7
CCOc1ccccc1/C=N/NC(=O)c1cccc(S(=O)(=O)N2CCOCC2)c1 | 3 | 2 | 1 | -2 | 14 | . | .
Cc1cccc(OCC(O)Cn2c(=N)n(Cc3ccccc3)c3ccccc32)c1 (stereo unspecified) | 5 | 6 | 26* | -32 | . | 3 | 32*
CNC(=O)c1nnsc1S(=O)(=O)c1ccc(Cl)cc1 | 48* | 8 | 91* | 16 | 95* | 68* | 98*
CC(=O)Oc1ccc(Cl)cc1/C=C/c1cc(OC(C)=O)c2ccccc2n1 | 10 | 23 | 24* | -19 | 1 | 30* | 48*
CC(=O)c1ccc(Sc2nnnn2-c2ccccc2)c([N+](=O)[O-])c1 | 2 | 3 | 44* | 6 | -38 | 2 | 83*
OCc1nc2ccccc2n1Cc1c(F)cccc1Cl | -1 | 1 | -5 | -7 | . | . | .
c1ccc(Nc2nc(-c3cccnc3)cs2)nc1 | -5 | 2 | 1 | -185 | -194 | . | .
O=C(Nc1ccc(Cl)cc1)Nc1ccccc1Sc1ncc([N+](=O)[O-])s1 | -3 | -3 | -3 | -52 | . | . | .
CC1=CC(C)(C)N(S(=O)(=O)c2ccc(C)cc2)c2ccccc21 | 5 | 11 | 30* | 9 | 20 | 46* | 94*
CCOC(=O)c1c(S(=O)(=O)Nc2ccccc2OCC)c(C)n(C)c1C | -2 | . | . | -8 | . | . | .
COc1ccc2nc(SCC(=O)NC3CCCCC3)[nH]c2c1 | 3 | . | . | -23 | . | . | .
COc1ccc(Cl)c(Cn2c(NCc3ccco3)nc3c2c(=O)n(C)c(=O)n3C)c1 | -7 | 17 | 37* | -7 | -4 | 83* | 62*
CC1CCC2=NN(C(=O)c3ccco3)C(O)(C(F)(F)F)C2C1 (stereo unspecified) | -1 | 1 | -2 | -23 | -2 | . | .
COc1cc(C(=O)Nn2cnnc2)ccc1OC(F)F | 2 | . | . | -13 | . | . | .
C=CCn1c(Sc2ncc([N+](=O)[O-])s2)n[nH]c1=O | 11 | 25 | 77* | -4 | . | -4 | 9
CC(C)[C@@H](C(=O)NCc1ccco1)N1C(=O)N2CCc3c([nH]c4ccccc34)[C@@]2(C)C1=O | 5 | . | . | -11 | . | . | .
O=C(NCCCCCCNC(=O)c1ccc(Br)s1)c1ccc(Br)s1 | -4 | -1 | 37* | -34 | 10 | -2 | 20
